Experimental data from PubChem BioAssay AID652017 (The Scripps Research Institute Molecular Screening Center, 2013).
Out of some 370,000 compounds screened, about 3,800 (1%) were called active. The sample as a whole holds a higher share of actives than the screen did. Values without a mark were called inactive. No stated cut-off is given here; in the data, active means activation above about 7.8%; inactive means the rest.

test: SMARCA2 (BRM) function activators, primary screen, cell-based, luminescence, high throughput (AID 652017); details: MG213 cells, MMTV-luciferase reporter, dexamethasone, overnight; at 9.1 µM; active compounds read high;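 further: 0% = vehicle wells and 100% = reference activator wells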

| Structure (SMILES) | activation |
| --- | --- |
| COc1ccc(C(=O)N2CCN(c3ncccn3)CC2)cc1S(=O)(=O)N1CCOCC1 | -2.62% |
| O=C(Nc1ccc(OC(F)(F)F)cc1)c1ccc2c(c1)no[n+]2[O-] | -7.81% |
| CC(C)CNc1cccc2c1S(=O)(=O)N(Cc1cn(Cc3ccccc3C(F)(F)F)nn1)Cc1ccccc1O2 | -2.65% |
| CC1(C)CC(=O)C=C(NCCCN2CCCC2=O)C1 | 0.48% |
| Fc1ccc(CNc2nc3ccccc3n3nnnc23)cc1 | 10.3% (active) |
| CCOc1cc(NC(=S)NCCCN(C)C)c(OCC)cc1NC(=O)C1CC1 | 1.16% |
| CCN(CC)CCNC(=O)Cn1cnc2sc(C)c(S(=O)(=O)N3CCOCC3)c2c1=O | -6.85% |
| O=C(NCc1ccco1)C1CCCN(S(=O)(=O)c2ccc(Cl)s2)C1 (stereo unspecified) | -1.17% |
| Nn1c(SCC(=O)Nc2ccc(S(N)(=O)=O)cc2)nnc1-c1n[nH]c2c1CCC2 | 0.23% |
| CCC(=O)c1c[nH]c(C(=O)NCC2CCCO2)c1 (stereo unspecified) | 1.33% |
| O=C(c1c[nH]c2ccccc12)N1CCC(Oc2cccnc2)CC1 | 3.83% |
| COc1ccc(C(=O)NCC[N+](C)(C)C)cc1 | -4.72% |
| O=C(Nc1ccc2nccnc2c1)c1ccco1 | 9.43% (active) |
| CCCOc1ccc(-c2nc(N)n[nH]2)cc1 | 8.06% (active) |
| CCC(C)Sc1nc(C)nc2c1c(=O)n(C)c(=O)n2C (stereo unspecified) | -1.47% |
| Cc1cc(-c2n[nH]c(=S)n2/N=C/C(Br)=C/c2ccccc2)n[nH]1 | 12.8% (active) |
| C=C(C)C#CC(Cc1ccccc1)NCC1CC1 (stereo unspecified) | -5.21% |
| CCOC(=O)C(C)n1cnc2c(nnn2-c2ccc(F)cc2)c1=O (stereo unspecified) | 0.38% |
| COc1ccccc1Nc1nnc(SC(C)C(=O)NC2CC2)s1 (stereo unspecified) | -2.93% |
| Cc1cc(O)ccc1NC1=CC(=O)CC(C)(C)C1 | -2.49% |
| Cc1ccc(-n2c(SCC(=O)Nc3cccc4ccccc34)nnc2-c2ccccn2)cc1 | -2.65% |
| C=CCN1C(=O)[C@@H](CC(=O)NCC2CCCCC2)[C@]2(C(=O)OC)CCCCC=C12 | -0.86% |
| CCOC(=O)[C@]12CCCC=C1N(CCCOC)C(=O)[C@@H]2CC(=O)N1CCOCC1 | -2.55% |

| Structure (SMILES) | activation |
| --- | --- |
| CCN(CC)C(=O)CC[C@H]1CC[C@]2(CCCN(Cc3ccc(Cl)cc3)C2)O1 | -0.46% |
| CCOc1ccc(-c2c(C)n([O-])c3c([n+]2=O)CCCC3)cc1 | 0.92% |
| CN(C)CCNC(=O)c1ccc(Cl)c2cc3ccccc3nc12 | 56.5% (active) |
| Cc1ccc(OCCCCc2c(C)n[nH]c2C)cc1 | -4.25% |
| O=C(c1cc(-c2ccc(O)cc2)on1)N1CCOCC1 | 10.1% (active) |
| COc1ccccc1N(CC(=O)Nc1ccc(C(F)(F)F)cc1)S(C)(=O)=O | -1.17% |
| COc1ccc(Cn2cc(CN3[C@@H](CC(C)C)COc4cc(Br)ccc4S3(=O)=O)nn2)cc1 | 0.39% |
| CC(C)Cc1nnc(NC(=O)CCNC(=O)c2ccccc2Cl)s1 | 9.18% (active) |
| COCCOC1CCN(C(=O)c2ccc(OC)c(OC3CCN(C(C)C)CC3)c2)CC1 | -1.95% |
| CC(=O)Nc1ccc(S(=O)(=O)NCC2CCC(C(=O)NCCc3ccccc3)CC2)cc1 (stereo unspecified) | -3.64% |
| Cc1csc(Nc2ccc(Cl)cc2)[n+]1-c1ccc(Cl)cc1 | -3.27% |
| COc1ccc(C(=O)OCCN(C)C2CN(Cc3cn(Cc4cccc(C)c4)nn3)S(=O)(=O)C2)cc1OC (stereo unspecified) | -0.46% |
| COc1cccc(C(=O)Oc2cc(C)[nH]c(=O)c2[N+](=O)[O-])c1 | 0.69% |
| O=C(NC1CCCCN(Cc2cccc(C(F)(F)F)c2)C1=O)c1ccccc1I (stereo unspecified) | -2.23% |
| CC(NCc1ccco1)C(=O)N1CCCCC1 (stereo unspecified) | -2.78% |
| C[C@@H](NC(=O)c1ccccc1OCC(=O)Nc1ccc(I)cc1)C(=O)N(C)Cc1ccccc1 | -3.4% |
| Cc1ccsc1-c1nc(CSCC(=O)NCCN2CCCC2)c(C)o1 | 8.31% (active) |
| O=C(COC(=O)CNC(=O)c1ccco1)Nc1ccc(F)cc1 | -3.14% |
| CCOC(=O)[C@]12CCCCC/C=C\1N(Cc1ccc(OC)cc1)C(=O)[C@H]2CC(=O)N1CCOCC1 | -3.81% |
| O=C(NCCCN1CCCCCC1)c1ccc(N2CCCC2=O)cc1 | 1.14% |
| CCOC(=O)N1CCN(C(=O)C[C@H]2C[C@@]3(C(=O)OC)C(=C[C@H](C(C)(C)C)O[C@@H]3C)N(Cc3ccc(Cl)cc3Cl)C2=O)CC1 | -4.25% |
| Cc1ccc(-c2nc(C3CCCN(S(=O)(=O)c4ccc(Br)s4)C3)no2)cc1 (stereo unspecified) | -5.3% |
| CC1C(=O)Nc2ccccc2N1C(=O)c1c(F)cccc1F (stereo unspecified) | 0.63% |
